Among the test systems are SNRK; SRC; SRMS; SRPK1; SRPK2; SRPK3; STK16; STK33; STK35; STK36; STK39; SYK; SgK110; TAOK1; TAOK2; TAOK3; TBK1; TEC.
Common to all, as to details: concentration: 1 μM, replicates: in singlicate; n = 1
Another assay relates to T1, SNARK.
T1 construct: gene NUAK2

The next assay deals with T2, TAK1.
T2 construct: gene MAP3K7
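Further: KINOMEscan kinase panel screen.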

As to `CC(=O)Nc1nc2cnc(Nc3cc(NC(=O)c4cccc(C5(C#N)CC5)c4Cl)ccc3C)nc2s1`, the “%Inh” value came to 0% in the assay with SNARK; 0% in the assay on SNRK; 45% in the assay with SRC; 0% in the assay with SRMS; 39% in the assay on SRPK1; 5% in the assay with SRPK2. Moreover, the “%Inh” value in the assay with SRPK3 is 0%; in the assay with STK16 it was 11%; in the assay with STK33, 0%; in the assay on STK35, 0%; in the assay with STK36, 0%; in the assay on STK39, 0%. For the same compound, the “%Inh” value was determined as 5% in the assay on SYK; 19% in the assay on SgK110; 3% in the assay with TAK1; 0% in the assay on TAOK1; 0% with TAOK2; 0% in the assay on TAOK3. Besides, the “%Inh” value with TBK1 and with TEC was 0% in each case.

For `Cl.Cl.NCC(NC(=O)c1cc(-c2ccccc2)c(-c2ccnc3[nH]ccc23)s1)c1ccccc1` (stereo not shown) [GSK1321561], the “%Inh” value in the assay with SNARK came to 50%; in the assay with SNRK, 0%; with SRC, 69%; with SRMS, 0%; in the assay with SRPK1 it was 53%; in the assay on SRPK2, 0%. In addition, the “%Inh” value was determined as 0% in the assay on SRPK3; 3% in the assay with STK16; 100% in the assay on STK33; 0% in the assay on STK35; 29% in the assay on STK36; 8% in the assay with STK39. Besides, the “%Inh” value in the assay with SYK amounted to 5%; with SgK110, 0%; in the assay with TAK1, 35%; in the assay with TAOK1, 4%; in the assay on TAOK2, 0%; in the assay with TAOK3 it was 0%. Further, the “%Inh” value in the assay on TBK1 was found to be 24%; with TEC, 11%.

For the compound `COc1cc2c(cc1OCCN1CCNCC1)ncc1c3ccc(C#N)cc3[nH]c21`, the “%Inh” value in the assay with SNARK worked out at 94.6%; in the assay on SNRK, 12%; with SRC, 0%; in the assay with SRMS it was 19%; with SRPK1 it was 36%; with SRPK2 it was 0%. For the same compound, the “%Inh” value is 42% in the assay on SRPK3; 9% with STK16; 19% in the assay with STK33; 0% in the assay with STK35; 6% with STK36; 33% in the assay with STK39. Besides, the “%Inh” value with SYK stood at 0%; with SgK110 it was 0%; in the assay on TAK1, 95.1%; with TAOK1 it was 0%; with TAOK2, 4%; in the assay on TAOK3, 2%. Further, the entries for the “%Inh” value with TBK1 and with TEC were 81% and 0%, respectively.

On to `Cl.c1ccc(-c2ccc3c(Nc4ccc5[nH]ncc5c4)ccnc3c2)nc1` [GW440137], for which the “%Inh” value in the assay on SNARK was determined as 20%; with SNRK, 0%; with SRC, 33%; in the assay on SRMS it was 0%; in the assay on SRPK1, 31%; in the assay with SRPK2 it was 0%. Also, the “%Inh” value with SRPK3 came to 0%; in the assay with STK16, 30%; with STK33 it was 0%; in the assay on STK35, 0%; in the assay on STK36, 0%; with STK39, 6%. Also, the “%Inh” value is listed as 27% with SYK; 6% in the assay with SgK110; 0% in the assay on TAK1; 0% in the assay on TAOK1; 0% with TAOK2; 0% in the assay with TAOK3. Further, the “%Inh” value with TBK1 is on record as 21%; in the assay with TEC, 0%.

As to `O=C(Nc1n[nH]c2nc(-c3ccc(O)cc3)ccc12)C1CC1` [SB-710363], the “%Inh” value with SNARK is 0%; with SNRK, 0%; in the assay on SRC, 0%; in the assay with SRMS it was 2%; in the assay on SRPK1 it was 20%; in the assay with SRPK2 it was 0%. Further, the “%Inh” value came to 25% in the assay on SRPK3; 73% in the assay with STK16; 0% in the assay on STK33; 0% in the assay on STK35; 15% in the assay on STK36; 18% with STK39. The “%Inh” value with SYK was determined as 25%; with SgK110, 0%; in the assay with TAK1, 21%; in the assay with TAOK1 it was 98.9%; in the assay with TAOK2 it was 79%; with TAOK3 it was 95.9%. Further, the “%Inh” value in the assay with TBK1 is 19%; with TEC, 0%.

Turning to `O=C(Nc1n[nH]c2cc(-c3ccoc3)ccc12)C1CC1` [SB-738481], the “%Inh” value is listed as 25% with SNARK; 0% in the assay on SNRK; 0% with SRC; 19% in the assay on SRMS; 48% with SRPK1; 0% in the assay on SRPK2. Also, the “%Inh” value in the assay with SRPK3 is on record as 37%; in the assay on STK16, 21%; in the assay on STK33 it was 0%; in the assay on STK35, 5%; in the assay with STK36 it was 13%; with STK39 it was 1%. Also, the “%Inh” value with SYK is listed as 2%; in the assay on SgK110, 0%; in the assay on TAK1, 2%; in the assay on TAOK1, 65%; in the assay on TAOK2 it was 27%; with TAOK3, 15%. For the same compound, the “%Inh” value in the assay with TBK1 stood at 15%; in the assay with TEC it was 0%.

Turning to `Cc1ccc(C)c(NC(=O)NC2CCN(c3ccnc(Nc4ccc(F)cc4)n3)C2)c1` (stereo not shown) [GSK1379720], the “%Inh” value with SNARK is listed as 0%; in the assay on SNRK, 0%; in the assay on SRC it was 0%; with SRMS, 0%; in the assay on SRPK1, 24%; in the assay on SRPK2, 49%. The “%Inh” value in the assay on SRPK3 is 0%; in the assay on STK16, 0%; with STK33 it was 0%; in the assay with STK35, 0%; in the assay with STK36, 5%; in the assay on STK39, 10%. Further, the “%Inh” value in the assay on SYK is reported as 16%; in the assay on SgK110 it was 11%; in the assay with TAK1, 0%; in the assay on TAOK1, 0%; with TAOK2, 0%; in the assay with TAOK3 it was 0%. Besides, the figures for the “%Inh” value in the assay on TBK1 and with TEC were 0% and 2%, respectively.

As for `CCc1ccc(-c2ccc3c(c2)-c2c(cnn2C)S(=O)(=O)N3C)cc1`, the “%Inh” value in the assay on SNARK is reported as 8%; in the assay with SNRK, 0%; in the assay with SRC it was 0%; with SRMS, 0%; with SRPK1, 0%; with SRPK2, 0%. Moreover, the “%Inh” value is recorded as 18% in the assay with SRPK3; 0% in the assay with STK16; 0% with STK33; 2% with STK35; 0% in the assay with STK36; 0% with STK39. Further, the “%Inh” value came out at 0% in the assay on SYK; 0% in the assay on SgK110; 4% in the assay with TAK1; 0% in the assay on TAOK1; 0% with TAOK2; 0% with TAOK3. Also, the “%Inh” value was 8% in the assay on TBK1 and 0% in the assay with TEC.

`Cl.Cl.NCC(C(=O)Nc1cc(Br)c(-c2ccnc3[nH]ccc23)s1)c1ccccc1` (stereo not shown) [GSK1269851]: the “%Inh” value with SNARK came to 0%; in the assay with SNRK, 0%; in the assay with SRC it was 0%; in the assay with SRMS, 0%; in the assay with SRPK1, 73%; with SRPK2, 59%. The “%Inh” value with SRPK3 turned out to be 90.7%; with STK16, 13%; in the assay with STK33, 52%; in the assay on STK35, 0%; in the assay on STK36, 0%; with STK39 it was 44%. In addition, the “%Inh” value in the assay on SYK is on record as 7%; with SgK110, 0%; in the assay on TAK1, 0%; in the assay with TAOK1 it was 0%; in the assay with TAOK2 it was 0%; in the assay on TAOK3 it was 0%. In addition, the “%Inh” value in the assay on TBK1 came to 7%; in the assay with TEC it was 11%.

For `c1ccc(-c2cnc3nccnn23)cc1` [AH20685], the “%Inh” value is on record as 0% with SNARK; 0% in the assay with SNRK; 0% with SRC; 0% in the assay with SRMS; 20% in the assay on SRPK1; 0% in the assay with SRPK2. The “%Inh” value in the assay on SRPK3, in the assay on STK16, with STK33, in the assay with STK35, with STK36 and with STK39 was 0% in each case. For the same compound, the “%Inh” value in the assay with SYK came to 26%; in the assay with SgK110, 0%; in the assay on TAK1, 0%; in the assay with TAOK1, 0%; in the assay on TAOK2, 0%; in the assay on TAOK3, 0%. Moreover, the “%Inh” value in the assay with TBK1 and with TEC was 0% in each case.

In the case of `COc1ccc(Nc2nccc(NCCNC(=O)c3cc4ccccc4s3)n2)cc1` [GSK1379896], the “%Inh” value amounted to 0% in the assay with SNARK; 2% with SNRK; 9% with SRC; 0% in the assay with SRMS; 32% in the assay with SRPK1; 0% in the assay with SRPK2. Further, the “%Inh” value in the assay on SRPK3 came to 3%; in the assay on STK16 it was 13%; in the assay with STK33, 0%; in the assay with STK35, 0%; in the assay with STK36 it was 0%; in the assay with STK39, 3%. Further, the “%Inh” value came out at 2% in the assay with SYK; 24% with SgK110; 0% in the assay with TAK1; 0% with TAOK1; 0% with TAOK2; 0% in the assay on TAOK3. Further, the “%Inh” value in the assay with TBK1 is listed as 2%; in the assay on TEC it was 0%.

Source of the values: publication PMC5540273 (PLoS ONE, 2017).
